From PubChem BioAssay (Tox21)
Inconclusive results are not listed. Active and inactive are the calls of the source. Calls come from the whole dose curve; as a rule, active = well fitted curve in the direction sought with a large enough effect in the repeat runs; inconclusive = weak or mixed curves; inactive = no such curve, though single readings can be large; an effect the other way counts as inactive or inconclusive.

Key:
[1] = qHTS RealTime-Glo MT Cell Viability Assay in HepG2 cells - 8 hour (AID 1224873); note: nearly all actives have a fitted effect of over 55% in size
Summary of the method: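 HepG2 cells mixed with RealTime-Glo MT reagents (NanoLuc plus cell-permeant prosubstrate) were seeded at 600 cells/well, incubated 5 h at 37 C/5% CO2, then pinned with compounds in DMSO; nonlytic luminescence tracked viability during 40 h treatment.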

[2] = A CellTox Green Cytotoxicity Assay to monitor cytotoxicity in HEK293 cells - 24 hour (AID 1224875); note: series mostly up to about 77 µM; nearly all actives have a fitted effect of over 45% in size
Summary of the method: (§1)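 Nonlytic real-time cytotoxicity: HEK293 + CellTox Green reagent plated, 5 h preincubation, pintool compound addition (23 nL in DMSO), 37 C for 40 h, fluorescence measured at successive time points.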

[3] = A CellTox Green Cytotoxicity Assay to monitor cytotoxicity in HepG2 cells - 16 hour (AID 1224876); note: nearly all actives have a fitted effect of over 45% in size
Summary of the method: (§2)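 Read-out is fluorescence of a cyanine dye excluded from live cells that stains DNA of dead HepG2 cells, with signal proportional to cytotoxicity. Plates were read at 0, 8, 16, 24, 32 and 40 h after compound addition.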

[4] = qHTS RealTime-Glo MT Cell Viability Assay in HepG2 cells - 32 hour (AID 1224877); note: nearly all actives have a fitted effect of over 55% in size
Summary of the method: (§3)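 HepG2 cells (600/well) were dispensed with RealTime-Glo reagents, incubated 5 h at 37 °C, then treated with compounds in DMSO for up to 40 h. Nonlytic NanoLuc luminescence reflecting viable cells was read at each stated time point.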

[5] = A CellTox Green Cytotoxicity Assay to monitor cytotoxicity in HepG2 cells - 24 hour (AID 1224878); note: nearly all actives have a fitted effect of over 45% in size
Summary of the method: as §2

[6] = A CellTox Green Cytotoxicity Assay to monitor cytotoxicity in HepG2 cells - 40 hour (AID 1224879); note: nearly all actives have a fitted effect of over 40% in size
Summary of the method: as §2

[7] = qHTS RealTime-Glo MT Cell Viability Assay in HEK293 cells - 0 hour (AID 1224880); note: top concentration of the series differs between compounds; nearly all actives have a fitted effect of over 45% in size
Summary of the method: (§4)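 Cells were seeded together with NanoLuc luciferase and a prosubstrate that viable cells reduce to a luciferase substrate. After a 5 h incubation at 37 C/5% CO2, compounds were added and luminescence was measured repeatedly during 40 h of treatment.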

[8] = A CellTox Green Cytotoxicity Assay to monitor cytotoxicity in HEK293 cells - 32 hour (AID 1224881); note: nearly all actives have a fitted effect of over 40% in size
Summary of the method: as §1

[9] = A CellTox Green Cytotoxicity Assay to monitor cytotoxicity in HepG2 cells - 0 hour (AID 1224882); note: nearly all actives have a fitted effect of over 35% in size
Summary of the method: as §2

[10] = A CellTox Green Cytotoxicity Assay to monitor cytotoxicity in HepG2 cells - 32 hour (AID 1224883); note: nearly all actives have a fitted effect of over 50% in size
Summary of the method: as §2

[11] = A CellTox Green Cytotoxicity Assay to monitor cytotoxicity in HEK293 cells - 8 hour (AID 1224884); note: nearly all actives have a fitted effect of over 35% in size
Summary of the method: as §1

[12] = qHTS RealTime-Glo MT Cell Viability Assay in HepG2 cells - 16 hour (AID 1224885); note: nearly all actives have a fitted effect of over 50% in size
Summary of the method: as §3

[13] = qHTS RealTime-Glo MT Cell Viability Assay in HEK293 cells - 24 hour (AID 1224886); note: top concentration of the series differs between compounds; nearly all actives have a fitted effect of over 50% in size
Summary of the method: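 HEK293 cells seeded with NanoLuc/prosubstrate reagent, rested 5 h at 37 C, then dosed and kept at 37 C up to 40 h. Nonlytic real-time luminescence from viable cells read at 0, 8, 16, 24, 32 and 40 h.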

[14] = qHTS RealTime-Glo MT Cell Viability Assay in HEK293 cells - 8 hour (AID 1224887); note: top concentration of the series differs between compounds; nearly all actives have a fitted effect of over 50% in size
Summary of the method: as §4

[15] = A CellTox Green Cytotoxicity Assay to monitor cytotoxicity in HEK293 cells - 16 hour (AID 1224888); note: nearly all actives have a fitted effect of over 35% in size
Summary of the method: as §1

[16] = qHTS RealTime-Glo MT Cell Viability Assay in HepG2 cells - 0 hour (AID 1224889); note: nearly all actives have a fitted effect of over 50% in size
Summary of the method: as §3

[17] = A CellTox Green Cytotoxicity Assay to monitor cytotoxicity in HepG2 cells - 8 hour (AID 1224890); note: nearly all actives have a fitted effect of over 45% in size
Summary of the method: as §2

[18] = qHTS assay to identify small molecule antagonists of the estrogen receptor alpha (ER-alpha) signaling pathway using the BG1 cell line in the presence of 0.1 nM 17-beta-estradiol - cell viability counter screen (AID 1259241); note: nearly all actives have a fitted effect of over 40% in size
Summary of the method: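 Cytotoxicity counter-screen: live-cell protease activity measured by fluorescence (30 min reagent step) in the same wells. Cells were VM7Luc4E2 with endogenous ER-alpha and ERE-driven luciferase, treated 22 hr at 37C alongside 0.1 nM 17beta-estradiol final.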

[19] = qHTS assay to identify small molecule antagonists of the androgen receptor (AR) signaling pathway using the MDA cell line in the presence of 0.5 nM R1881 - cell viability counter screen (AID 1259242); note: nearly all actives have a fitted effect of over 45% in size
Summary of the method: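 Counter screen for cytotoxicity run in the same wells as the AR antagonist reporter screen: MDA-kb2 cells were treated 16 hr with test compounds and 0.5 nM R1881, then live-cell protease activity was measured by fluorescence.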

[20] = qHTS RealTime-Glo MT Cell Viability Assay in HEK293 cells - 40 hour (AID 1224874); details: RealTime-Glo luminescence; max response: hits give low values; note: nearly all actives have a fitted effect of over 50% in size
Summary of the method: as §4
% is set by controls: 0 for no effect and ±100 for the full control effect.

COc1c(N2CCNC(C)C2)c(F)cc2c(=O)c(C(=O)O)cn(C3CC3)c12 (stereo unspecified)
inactive: outcome [1] | outcome [2] | outcome [3] | Potency [4] | outcome [5] | Potency [6] | Potency [7] | outcome [8] | Potency [9] | Potency [10] | outcome [11] | outcome [12] | Potency [13] | Potency [14] | outcome [15] | Potency [16] | outcome [17] | outcome [18] | outcome [19]

COCCOCC(OC)OC
inactive: max response [20] -1.01% | outcome [2] | outcome [3] | Potency [4] | outcome [5] | Potency [6] | Potency [7] | outcome [8] | Potency [9] | Potency [10] | outcome [11] | outcome [12] | Potency [13] | Potency [14] | outcome [15] | Potency [16] | outcome [17] | outcome [18] | outcome [19]

O=C(CO)[C@@H](O)[C@H](O)[C@H](O)CO
inactive: outcome [1] | outcome [2] | outcome [3] | Potency [4] | outcome [5] | Potency [6] | Potency [7] | outcome [8] | Potency [9] | Potency [10] | outcome [11] | Potency [13] | Potency [14] | outcome [15] | Potency [16] | outcome [17] | outcome [18] | outcome [19]

C[C@H]1C[C@H]2[C@@H]3CCC4=CC(=O)C=C[C@]4(C)[C@H]3C(=O)C[C@]2(C)[C@@]1(O)C(=O)CO
inactive: outcome [1] | outcome [2] | outcome [3] | Potency [4] | outcome [5] | Potency [6] | Potency [7] | outcome [8] | Potency [10] | outcome [11] | outcome [12] | Potency [13] | Potency [14] | Potency [16] | outcome [17] | outcome [19]

Cc1nc2ccc(CN(C)c3ccc(C(=O)N[C@@H](CCC(=O)O)C(=O)O)s3)cc2c(=O)[nH]1
inactive: outcome [1] | outcome [2] | outcome [3] | Potency [4] | outcome [5] | Potency [6] | Potency [7] | outcome [8] | Potency [9] | Potency [10] | outcome [11] | outcome [12] | Potency [14] | Potency [16] | outcome [17] | outcome [18] | outcome [19]

O=C(c1ccccc1O)c1ccccc1O
inactive: outcome [1] | outcome [2] | outcome [3] | Potency [4] | outcome [5] | Potency [6] | Potency [7] | Potency [9] | Potency [10] | outcome [11] | outcome [12] | Potency [14] | outcome [17] | outcome [18] | outcome [19]

CO[C@@]1(NC(=O)CSC[C@@H](N)C(=O)O)C(=O)N2C(C(=O)O)=C(CSc3nnnn3C)CS[C@@H]21
inactive: outcome [1] | outcome [2] | outcome [3] | Potency [4] | outcome [5] | Potency [7] | outcome [8] | Potency [9] | Potency [10] | outcome [11] | outcome [12] | Potency [13] | Potency [14] | outcome [15] | Potency [16] | outcome [17] | outcome [18] | outcome [19]

CCCCN(CCC(=O)OCC)C(C)=O
inactive: outcome [1] | outcome [2] | outcome [3] | Potency [4] | outcome [5] | Potency [7] | outcome [8] | Potency [9] | Potency [10] | outcome [11] | outcome [12] | Potency [13] | Potency [14] | Potency [16] | outcome [17] | outcome [18] | outcome [19]

NC(=O)N[C@@H](CCC(=O)O)C(=O)O
inactive: outcome [1] | outcome [2] | outcome [3] | Potency [4] | Potency [6] | Potency [7] | outcome [8] | Potency [10] | outcome [11] | outcome [12] | Potency [13] | Potency [14] | outcome [15] | Potency [16] | outcome [17] | outcome [18] | outcome [19]

CCCc1nn(C)c2c(=O)[nH]c(-c3cc(S(=O)(=O)N4CCN(C)CC4)ccc3OCC)nc12
inactive: outcome [1] | outcome [2] | outcome [3] | Potency [4] | outcome [5] | Potency [6] | outcome [8] | Potency [9] | Potency [10] | outcome [11] | outcome [12] | Potency [14] | Potency [16] | outcome [17] | outcome [18] | outcome [19]

CCCC[N+](C)(CCCC)CCCC
inactive: outcome [1] | outcome [2] | outcome [3] | Potency [4] | outcome [5] | Potency [6] | Potency [7] | outcome [8] | Potency [9] | Potency [10] | outcome [11] | outcome [12] | Potency [14] | outcome [15] | Potency [16] | outcome [17] | outcome [18] | outcome [19]

C[N+](C)(C)CCCCCCCCCC[N+](C)(C)C
inactive: outcome [1] | outcome [2] | outcome [3] | Potency [4] | outcome [5] | Potency [6] | outcome [8] | Potency [9] | Potency [10] | outcome [11] | outcome [12] | Potency [13] | Potency [14] | outcome [15] | Potency [16] | outcome [17] | outcome [18] | outcome [19]

CC(C)(C)OC(=O)c1cccc(N)c1
inactive: outcome [1] | outcome [2] | outcome [3] | Potency [4] | outcome [5] | Potency [6] | outcome [8] | Potency [10] | outcome [11] | Potency [14] | outcome [15] | Potency [16] | outcome [19]

O=C(O)c1cn(C2CC2)c2cc(N3CCNCC3)c(F)cc2c1=O
inactive: outcome [1] | outcome [2] | outcome [3] | Potency [4] | outcome [5] | Potency [6] | Potency [7] | outcome [8] | Potency [9] | Potency [10] | outcome [11] | outcome [12] | Potency [14] | outcome [15] | Potency [16] | outcome [18] | outcome [19]

CCCCCCCCCCOc1cc2c(=O)c(C(=O)OCC)c[nH]c2cc1OCC
inactive: viability change, negative = cytotoxic [1] 8.14% [at 6.97 µM] | activity change [2] 2.15% [at 6.97 µM] | cytotoxicity increase [3] 1.94% [at 6.97 µM] | activity change, negative = cytotoxic [4] 0.806% [at 6.97 µM] | cytotoxicity [5] 2.18% [at 6.97 µM] | cytotoxicity increase [6] -5.64% [at 6.97 µM] | activity change, negative = cytotoxicity [7] -0.96% [at 6.97 µM] | cytotoxicity increase [8] 0.664% [at 6.97 µM] | cytotoxicity [9] 9.56% [at 6.97 µM] | cytotoxicity increase [10] -9.18% [at 6.97 µM] | cytotoxicity increase [11] 2.19% [at 6.97 µM] | activity change, negative = cytotoxic [12] 4.28% [at 6.97 µM] | activity change, negative = cytotoxicity [13] 3.7% [at 6.97 µM] | activity change, negative = cytotoxicity [14] 3.87% [at 6.97 µM] | activity change, negative = cytotoxicity [16] 9.73% [at 6.97 µM] | cytotoxicity increase [17] -1.8% [at 6.97 µM] | activity change, negative = cytotoxicity [18] 4.33% [at 8.39 µM] | viability change, negative = cytotoxic [19] 2.82% [at 8.39 µM]
